The source made the active and inactive calls. No rule for the calls is given here.
Target: Pantothenate synthetase (Mycobacterium tuberculosis (strain ATCC 25618 / H37Rv)) (UniProt P9WIL5)
Assay: Recombinant Mtb pantothenate synthetase (PanC) inhibitors, coupled enzyme, confirmatory (AID 375);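 also: 0% = full reaction with vehicle and 100% = no enzyme background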
Details: coupled enzyme assay; at 10 µM, stronger effect = higher value

Pantothenate synthetase (Mycobacterium tuberculosis (strain ATCC 25618 / H37Rv)), sequence (P9WIL5 whole entry, looked up): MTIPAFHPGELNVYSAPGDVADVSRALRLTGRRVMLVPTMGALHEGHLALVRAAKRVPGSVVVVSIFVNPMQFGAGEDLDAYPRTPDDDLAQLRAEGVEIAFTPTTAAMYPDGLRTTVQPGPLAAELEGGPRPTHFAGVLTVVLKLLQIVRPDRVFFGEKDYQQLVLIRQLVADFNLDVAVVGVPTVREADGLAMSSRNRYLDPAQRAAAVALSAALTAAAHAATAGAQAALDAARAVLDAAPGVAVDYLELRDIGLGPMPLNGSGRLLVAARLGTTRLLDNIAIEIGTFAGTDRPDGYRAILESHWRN

Row | Compound | inhibition
1 | Cn1c(C(=O)N2CCN(C(=O)c3ccco3)CC2)cc2c(=O)n3ccccc3nc21 | 9% (inactive)
2 | Cc1ccccc1OCCn1c(=O)oc2ccccc21 | 2% (inactive)
3 | c1ccn2c(SCc3ccc4c(c3)OCCO4)nnc2c1 | 1% (inactive)
4 | CC(C)[C@H](NC(=O)NCc1ccc(Cl)cc1)C(=O)O | 0% (inactive)
5 | O=C(CSc1nnnn1C1CCCC1)Nc1cccc(NC(=O)c2ccco2)c1 | 5% (inactive)
6 | O=C(c1ccco1)N1CCN(S(=O)(=O)c2ccc(C3CCCCC3)cc2)CC1 | 3% (inactive)
7 | COc1ccc(-n2c(Cc3cccn3C)nnc2SCC(=O)Nc2cccc(C)c2C)cc1 | 0% (inactive)
8 | CCOC(=O)c1ccc2[nH]c(C)c(CN3CCN(C)CC3)c(=O)c2c1 | 0% (inactive)
9 | O=C1CCCc2c1cc(C(=O)NCc1ccco1)c(=O)n2-c1ccc(Cl)cc1 | 9% (inactive)
10 | CCOCCCNC(=O)CS(=O)(=O)Cc1nc(-c2cccc(OC)c2)oc1C | 0% (inactive)
11 | CCc1ccc2[nH]c(=O)c(C(c3nnnn3CC3CCCO3)N3CCCc4ccccc43)cc2c1 (stereo not given) | 0% (inactive)
12 | CN1C(=O)C(CC(=O)N2CCN(C(c3ccccc3)c3ccccc3)CC2)N(C)C1=O (stereo not given) | 0% (inactive)
13 | CC(=O)N(C(C)=O)c1ncc2c([nH]c3ccccc32)c1C#N | 0% (inactive)
14 | Cc1ccccc1OCc1nnc(SCC(=O)NCc2ccccc2)n1C | 0% (inactive)
15 | CCOc1ccccc1NC(=O)C1CCCN(S(=O)(=O)c2cccc3cccnc23)C1 (stereo not given) | 6% (inactive)
16 | COc1ccc(-c2nc3c(c(SCC(=O)N4CCOCC4)n2)COC(C)(C)C3)cc1 | 0% (inactive)
17 | Cc1ccc(NCC(O)C(O)C(O)CO)cc1C (stereo not given) | 0% (inactive)
18 | COc1ccc(C(=O)NCc2nc3ccccc3[nH]2)cc1OC | 5% (inactive)
19 | COc1cccc(Nc2cc(C)nc3ccccc23)c1 | 1% (inactive)
20 | COc1ccc(-n2c(=O)c3c4c(sc3n3c(C)nnc23)CCCC4)cc1 | 3% (inactive)

Row | Compound | inhibition
21 | Cc1cc(C)n(-c2nc3c(c(=O)n(Cc4ccc(Cl)c(Cl)c4)c(=O)n3C)n2C)n1 | 1% (inactive)
22 | CCOc1cc(C(=O)Nc2ncccn2)cc(OCC)c1OCC | 2% (inactive)
23 | N#Cc1c(N)n(CCOC(=O)c2cccc(Br)c2)c2nc3ccccc3nc12 | 3% (inactive)
24 | N#Cc1c(N)oc(-c2cccs2)c1-c1cccs1 | 1% (inactive)
25 | CCOc1ccc(N(CC(=O)NC2CCCC(C)C2C)S(=O)(=O)c2c(C)noc2C)cc1 (stereo not given) | 2% (inactive)
26 | Cc1ccc(S(=O)(=O)N(C)Cc2cc3ccccc3[nH]c2=O)cc1 | 0% (inactive)
27 | CCn1cc(C(=O)O)c(=O)c2cnc(N3CCNCC3)nc21 | 1% (inactive)
28 | Cc1cccc(NC(=O)Nc2cccc(C#N)c2)n1 | 1% (inactive)
29 | Cc1ccc(C)c(N2CCN(S(=O)(=O)c3ccc4c(c3)OCCO4)CC2)c1 | 4% (inactive)
30 | CCCOC(=O)c1ccc(-c2c(C)noc2-c2ccc(OC)cc2O)o1 | 0% (inactive)
31 | Cc1noc(/C=C/N(C)C)c1S(=O)(=O)N1CCc2ccccc21 | 0% (inactive)
32 | c1c2c(cc3sc(N4CCCCC4)nc13)OCCO2 | 4% (inactive)
33 | CC(NC(=O)c1ccco1)c1ccc2c(c1)OCCO2 (stereo not given) | 0% (inactive)
34 | COc1ccc(Cc2nc(-c3ccc(NC(=O)c4cccnc4)cc3)no2)cc1 | 0% (inactive)
35 | Cc1ncc(CO)c2c1OC(C)(C)OC2 | 0% (inactive)
36 | CCCN(CCC)CCNS(=O)(=O)c1ccc2c(c1)oc(=O)n2C | 2% (inactive)
37 | O=C1[C@@H]2C(c3ccccc3Cl)=NO[C@@H]2C(=O)N1Cc1ccccc1 | 0% (inactive)
38 | CCOCCCNC(=O)CCNS(=O)(=O)c1ccc(C)cc1 | 2% (inactive)
39 | CCOC(=O)c1[nH]cc(-c2ccccc2)c1N1CCOCC1 | 0% (inactive)
40 | O=C(c1cnn2c(C(F)F)cc(C3CC3)nc12)N1CCOCC1 | 1% (inactive)
